# Key:
# Assay in all cases: DAPPL (digital affinity profiling via proximity ligation, sequencing); 10 mM Tris-HCl pH 7.5, 50 mM NaCl, 1 mM DTT, 4% glycerol, room temperature, 30 min; GST-TFs on glutathione beads, 16-mer random dsDNA library, 0.1% formaldehyde crosslink after washing; high values mean tight binding
# [1] = molecular target: T1, FLI1 (Homo sapiens, UniProt Q01543 1-452); conditions: protein: recombinant; tags: N-terminal GST; dsDNA, one strand shown
# T1 sequence: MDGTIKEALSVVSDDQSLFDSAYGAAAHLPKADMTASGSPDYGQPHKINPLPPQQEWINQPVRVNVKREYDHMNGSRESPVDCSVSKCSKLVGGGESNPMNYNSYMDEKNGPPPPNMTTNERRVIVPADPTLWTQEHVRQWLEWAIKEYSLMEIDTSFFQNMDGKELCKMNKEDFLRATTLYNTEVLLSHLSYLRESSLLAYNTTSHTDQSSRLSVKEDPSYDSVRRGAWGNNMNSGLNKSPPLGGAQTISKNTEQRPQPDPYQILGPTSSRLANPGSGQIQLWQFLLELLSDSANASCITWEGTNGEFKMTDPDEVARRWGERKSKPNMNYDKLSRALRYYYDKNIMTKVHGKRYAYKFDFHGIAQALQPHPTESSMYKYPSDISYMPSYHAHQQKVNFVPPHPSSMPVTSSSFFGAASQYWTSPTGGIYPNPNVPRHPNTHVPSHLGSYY
# How it was run: (§1)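 Beads coated with glutathione captured GST-fused human transcription factors that had been expressed in yeast, and the factors were then given DNA barcodes and pooled with a tag-only sample. The pools were incubated with 200 nmole of a random double-stranded 16-mer DNA library in Tris/NaCl/DTT/glycerol buffer for 30 min at room temperature, washed, crosslinked with 0.1% formaldehyde and proximity-ligated with BsaI/T4 ligase at 37 °C for 1 h. PCR amplification and Illumina NextSeq500 sequencing came last. Binding signal is each hexamer's read frequency for a factor divided by its frequency for the tag-only sample.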
# [2] = molecular target: T2, ELK1 (Homo sapiens, UniProt P19419 1-428); conditions: protein: recombinant; tags: N-terminal GST; dsDNA, one strand shown
# T2 sequence: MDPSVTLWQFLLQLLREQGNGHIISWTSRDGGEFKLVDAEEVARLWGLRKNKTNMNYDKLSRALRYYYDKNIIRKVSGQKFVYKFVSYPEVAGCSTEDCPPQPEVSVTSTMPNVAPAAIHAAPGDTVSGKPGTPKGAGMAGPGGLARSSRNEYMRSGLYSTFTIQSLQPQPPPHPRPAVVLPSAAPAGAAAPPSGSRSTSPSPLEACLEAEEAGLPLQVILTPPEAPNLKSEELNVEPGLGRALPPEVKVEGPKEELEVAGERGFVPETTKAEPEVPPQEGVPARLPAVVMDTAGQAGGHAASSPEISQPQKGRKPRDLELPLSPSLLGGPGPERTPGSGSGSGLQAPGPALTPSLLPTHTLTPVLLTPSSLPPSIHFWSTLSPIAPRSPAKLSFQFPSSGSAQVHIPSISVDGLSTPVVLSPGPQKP
# How it was run: as §1
# [3] = molecular target: T3, GABPA (Homo sapiens, UniProt Q06546 1-454); conditions: protein: recombinant; tags: N-terminal GST; dsDNA, one strand shown
# T3 sequence: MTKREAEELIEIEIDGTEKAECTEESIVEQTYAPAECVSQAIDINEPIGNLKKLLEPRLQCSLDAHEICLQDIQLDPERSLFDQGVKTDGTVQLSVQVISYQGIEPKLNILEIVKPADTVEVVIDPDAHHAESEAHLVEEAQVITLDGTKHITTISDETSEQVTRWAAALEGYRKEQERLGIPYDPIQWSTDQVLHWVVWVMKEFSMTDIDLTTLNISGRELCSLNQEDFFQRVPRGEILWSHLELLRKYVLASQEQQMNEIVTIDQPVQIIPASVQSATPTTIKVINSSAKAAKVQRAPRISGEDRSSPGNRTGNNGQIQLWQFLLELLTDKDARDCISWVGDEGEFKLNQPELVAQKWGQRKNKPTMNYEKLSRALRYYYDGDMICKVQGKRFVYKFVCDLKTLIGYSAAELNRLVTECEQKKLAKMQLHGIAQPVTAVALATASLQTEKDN
# How it was run: as §1
# [4] = molecular target: T4, ERG (Homo sapiens, UniProt P11308 1-479); conditions: protein: recombinant; tags: N-terminal GST; dsDNA, one strand shown
# T4 sequence: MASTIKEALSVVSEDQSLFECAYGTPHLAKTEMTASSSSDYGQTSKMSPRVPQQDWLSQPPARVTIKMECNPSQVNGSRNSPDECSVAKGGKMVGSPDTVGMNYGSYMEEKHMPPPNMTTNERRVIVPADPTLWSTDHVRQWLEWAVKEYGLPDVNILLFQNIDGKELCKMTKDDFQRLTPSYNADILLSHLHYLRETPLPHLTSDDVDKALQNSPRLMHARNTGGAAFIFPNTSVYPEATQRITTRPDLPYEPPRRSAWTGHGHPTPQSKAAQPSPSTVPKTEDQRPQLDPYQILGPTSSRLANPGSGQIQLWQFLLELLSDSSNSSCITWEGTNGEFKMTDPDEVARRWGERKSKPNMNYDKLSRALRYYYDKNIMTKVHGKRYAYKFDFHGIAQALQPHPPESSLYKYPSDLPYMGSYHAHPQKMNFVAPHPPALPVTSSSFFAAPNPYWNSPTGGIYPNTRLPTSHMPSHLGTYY
# How it was run: as §1
# [5] = molecular target: ELF1 (Homo sapiens, UniProt P32519 1-619); conditions: protein: recombinant; tags: N-terminal GST; dsDNA, one strand shown
# How it was run: as §1
# [6] = molecular target: T5, EHF (Homo sapiens, UniProt Q9NZC4 1-300); conditions: protein: recombinant; tags: N-terminal GST; dsDNA, one strand shown
# T5 sequence: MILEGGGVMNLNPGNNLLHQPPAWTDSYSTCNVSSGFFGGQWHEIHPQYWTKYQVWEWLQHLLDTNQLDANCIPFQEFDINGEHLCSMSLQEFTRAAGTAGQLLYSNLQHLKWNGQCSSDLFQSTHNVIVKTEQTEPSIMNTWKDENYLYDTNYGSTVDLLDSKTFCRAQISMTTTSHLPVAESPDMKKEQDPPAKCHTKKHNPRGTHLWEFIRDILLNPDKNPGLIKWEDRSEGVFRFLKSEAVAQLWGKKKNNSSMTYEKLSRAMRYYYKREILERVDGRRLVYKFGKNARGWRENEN
# How it was run: as §1
# [7] = molecular target: SPI1 (Homo sapiens, UniProt P17947 1-270); conditions: protein: recombinant; tags: N-terminal GST; dsDNA, one strand shown
# How it was run: as §1
# [8] = molecular target: SPIB (Homo sapiens, UniProt Q01892 1-262); conditions: protein: recombinant; tags: N-terminal GST; dsDNA, one strand shown
# How it was run: as §1
# [9] = molecular target: T6, ELK3 (Homo sapiens, UniProt P41970 1-407); conditions: protein: recombinant; tags: N-terminal GST; dsDNA, one strand shown
# T6 sequence: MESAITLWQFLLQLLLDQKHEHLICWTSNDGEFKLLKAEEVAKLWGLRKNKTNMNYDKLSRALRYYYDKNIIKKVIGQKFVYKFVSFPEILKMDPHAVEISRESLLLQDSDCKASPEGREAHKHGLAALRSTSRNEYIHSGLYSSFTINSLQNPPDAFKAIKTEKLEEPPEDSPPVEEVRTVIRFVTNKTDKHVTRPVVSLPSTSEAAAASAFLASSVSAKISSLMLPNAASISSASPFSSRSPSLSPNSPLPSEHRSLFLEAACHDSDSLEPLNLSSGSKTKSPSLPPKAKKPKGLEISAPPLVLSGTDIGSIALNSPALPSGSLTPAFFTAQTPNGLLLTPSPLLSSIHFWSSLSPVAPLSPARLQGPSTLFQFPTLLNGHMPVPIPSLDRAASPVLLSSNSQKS
# How it was run: as §1
# [10] = molecular target: T7, FEV (Homo sapiens, UniProt Q99581 1-238); conditions: protein: recombinant; tags: N-terminal GST; dsDNA, one strand shown
# T7 sequence: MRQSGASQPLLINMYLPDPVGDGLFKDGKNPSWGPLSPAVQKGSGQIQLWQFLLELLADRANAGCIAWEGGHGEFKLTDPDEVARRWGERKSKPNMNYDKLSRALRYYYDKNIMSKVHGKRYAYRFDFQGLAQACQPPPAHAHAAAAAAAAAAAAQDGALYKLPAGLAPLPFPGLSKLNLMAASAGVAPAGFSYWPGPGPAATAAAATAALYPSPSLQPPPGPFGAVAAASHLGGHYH
# How it was run: as §1
# [11] = molecular target: ETV5 (Homo sapiens, UniProt P41161 1-510); conditions: protein: recombinant; tags: N-terminal GST; dsDNA, one strand shown
# How it was run: as §1
# [12] = molecular target: HSF1 (Homo sapiens, UniProt Q00613 1-529); conditions: protein: recombinant; tags: N-terminal GST; chain copies: 3; dsDNA, one strand shown
# How it was run: as §1
# [13] = molecular target: T8, SPIC (Homo sapiens, UniProt Q8N5J4 1-248); conditions: protein: recombinant; tags: N-terminal GST; dsDNA, one strand shown
# T8 sequence: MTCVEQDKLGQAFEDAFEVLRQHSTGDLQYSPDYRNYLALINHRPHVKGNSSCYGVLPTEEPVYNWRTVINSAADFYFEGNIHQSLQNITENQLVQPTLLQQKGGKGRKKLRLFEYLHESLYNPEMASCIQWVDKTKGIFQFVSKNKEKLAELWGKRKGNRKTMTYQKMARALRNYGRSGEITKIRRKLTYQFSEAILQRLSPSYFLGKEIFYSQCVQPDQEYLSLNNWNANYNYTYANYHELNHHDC
# How it was run: as §1
# [14] = molecular target: ELF4 (Homo sapiens, UniProt Q99607 1-663); conditions: protein: recombinant; tags: N-terminal GST; dsDNA, one strand shown
# How it was run: as §1
# [15] = molecular target: T9, ELK4 (Homo sapiens, UniProt P28324-2 1-405); conditions: protein: recombinant; tags: N-terminal GST; dsDNA, one strand shown
# T9 sequence: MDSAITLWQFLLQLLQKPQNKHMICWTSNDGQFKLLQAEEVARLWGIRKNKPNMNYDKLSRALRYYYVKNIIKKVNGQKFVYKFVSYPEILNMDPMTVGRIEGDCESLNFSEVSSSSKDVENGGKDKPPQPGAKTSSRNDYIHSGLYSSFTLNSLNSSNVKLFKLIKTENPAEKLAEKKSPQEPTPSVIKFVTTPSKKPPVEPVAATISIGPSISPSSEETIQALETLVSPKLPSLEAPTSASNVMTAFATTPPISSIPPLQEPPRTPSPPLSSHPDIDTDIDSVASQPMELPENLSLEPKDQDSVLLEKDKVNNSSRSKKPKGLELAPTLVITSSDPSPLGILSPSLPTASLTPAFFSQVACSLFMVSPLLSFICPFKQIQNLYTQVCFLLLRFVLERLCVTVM
# How it was run: as §1
# [16] = molecular target: T10, ETV2 (Homo sapiens, UniProt O00321 1-342); conditions: protein: recombinant; tags: N-terminal GST; dsDNA, one strand shown
# T10 sequence: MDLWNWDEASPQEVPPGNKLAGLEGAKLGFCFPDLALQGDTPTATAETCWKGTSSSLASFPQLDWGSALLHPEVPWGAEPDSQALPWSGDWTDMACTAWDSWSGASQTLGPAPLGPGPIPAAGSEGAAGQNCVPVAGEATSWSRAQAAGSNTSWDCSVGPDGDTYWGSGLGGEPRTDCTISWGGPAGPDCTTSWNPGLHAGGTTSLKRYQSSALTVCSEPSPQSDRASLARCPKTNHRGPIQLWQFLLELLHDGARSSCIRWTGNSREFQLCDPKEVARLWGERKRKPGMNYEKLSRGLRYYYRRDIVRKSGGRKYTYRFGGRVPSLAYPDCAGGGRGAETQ
# How it was run: as §1
# [17] = molecular target: T11, ELF3 (Homo sapiens, UniProt P78545 1-371); conditions: protein: recombinant; tags: N-terminal GST; dsDNA, one strand shown
# T11 sequence: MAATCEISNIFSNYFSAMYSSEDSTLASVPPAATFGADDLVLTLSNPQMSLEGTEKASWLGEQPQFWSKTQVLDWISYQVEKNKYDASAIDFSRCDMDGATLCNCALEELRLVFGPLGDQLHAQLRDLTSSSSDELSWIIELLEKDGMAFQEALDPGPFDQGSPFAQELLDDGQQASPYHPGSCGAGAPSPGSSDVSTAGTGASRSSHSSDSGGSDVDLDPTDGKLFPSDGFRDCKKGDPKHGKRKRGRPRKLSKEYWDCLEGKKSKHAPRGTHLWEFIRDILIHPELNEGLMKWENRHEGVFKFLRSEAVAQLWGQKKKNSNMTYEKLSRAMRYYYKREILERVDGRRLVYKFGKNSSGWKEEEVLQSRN
# How it was run: as §1
# [18] = molecular target: CRX (Homo sapiens, UniProt O43186 1-299); conditions: protein: recombinant; tags: N-terminal GST; dsDNA, one strand shown
# How it was run: as §1
# [19] = molecular target: ETV1 (Homo sapiens, UniProt P50549 1-477); conditions: protein: recombinant; tags: N-terminal GST; dsDNA, one strand shown
# How it was run: as §1
# Chain of ELF4 (Q99607 whole entry): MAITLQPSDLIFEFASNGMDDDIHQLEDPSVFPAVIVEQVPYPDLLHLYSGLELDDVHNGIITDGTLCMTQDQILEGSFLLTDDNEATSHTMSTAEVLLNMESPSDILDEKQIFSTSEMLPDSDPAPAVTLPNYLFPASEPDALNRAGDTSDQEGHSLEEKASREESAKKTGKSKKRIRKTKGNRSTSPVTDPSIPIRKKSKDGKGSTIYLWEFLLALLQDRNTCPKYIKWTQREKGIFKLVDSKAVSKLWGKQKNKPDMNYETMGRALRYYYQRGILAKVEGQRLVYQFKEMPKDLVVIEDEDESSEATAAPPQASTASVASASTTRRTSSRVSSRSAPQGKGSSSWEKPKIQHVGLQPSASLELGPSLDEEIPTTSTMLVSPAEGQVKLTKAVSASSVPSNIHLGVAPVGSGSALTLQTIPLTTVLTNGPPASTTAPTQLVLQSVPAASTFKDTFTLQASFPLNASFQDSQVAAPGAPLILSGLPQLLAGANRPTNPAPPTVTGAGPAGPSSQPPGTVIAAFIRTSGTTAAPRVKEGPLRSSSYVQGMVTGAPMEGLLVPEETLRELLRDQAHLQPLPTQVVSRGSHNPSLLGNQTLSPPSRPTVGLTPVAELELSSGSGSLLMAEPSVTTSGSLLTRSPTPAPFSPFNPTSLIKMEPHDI
# Chain of ELF1 (P32519 whole entry): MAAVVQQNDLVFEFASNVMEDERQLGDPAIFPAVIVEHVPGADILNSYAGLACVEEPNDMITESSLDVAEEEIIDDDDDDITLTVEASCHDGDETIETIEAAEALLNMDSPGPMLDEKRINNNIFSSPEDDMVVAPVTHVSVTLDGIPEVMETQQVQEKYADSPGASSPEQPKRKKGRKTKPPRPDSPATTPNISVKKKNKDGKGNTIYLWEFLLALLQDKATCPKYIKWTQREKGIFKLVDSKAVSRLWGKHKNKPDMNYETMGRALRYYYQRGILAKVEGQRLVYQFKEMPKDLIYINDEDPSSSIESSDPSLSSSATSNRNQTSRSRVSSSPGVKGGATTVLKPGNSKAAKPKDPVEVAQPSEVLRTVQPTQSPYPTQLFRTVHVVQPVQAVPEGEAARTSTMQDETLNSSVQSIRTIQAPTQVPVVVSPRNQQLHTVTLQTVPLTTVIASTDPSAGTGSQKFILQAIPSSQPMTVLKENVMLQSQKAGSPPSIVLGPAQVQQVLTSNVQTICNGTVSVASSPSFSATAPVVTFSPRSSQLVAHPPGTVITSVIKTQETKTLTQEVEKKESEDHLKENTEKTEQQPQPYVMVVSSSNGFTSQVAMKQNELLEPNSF
# Chain of ETV5 (P41161 whole entry): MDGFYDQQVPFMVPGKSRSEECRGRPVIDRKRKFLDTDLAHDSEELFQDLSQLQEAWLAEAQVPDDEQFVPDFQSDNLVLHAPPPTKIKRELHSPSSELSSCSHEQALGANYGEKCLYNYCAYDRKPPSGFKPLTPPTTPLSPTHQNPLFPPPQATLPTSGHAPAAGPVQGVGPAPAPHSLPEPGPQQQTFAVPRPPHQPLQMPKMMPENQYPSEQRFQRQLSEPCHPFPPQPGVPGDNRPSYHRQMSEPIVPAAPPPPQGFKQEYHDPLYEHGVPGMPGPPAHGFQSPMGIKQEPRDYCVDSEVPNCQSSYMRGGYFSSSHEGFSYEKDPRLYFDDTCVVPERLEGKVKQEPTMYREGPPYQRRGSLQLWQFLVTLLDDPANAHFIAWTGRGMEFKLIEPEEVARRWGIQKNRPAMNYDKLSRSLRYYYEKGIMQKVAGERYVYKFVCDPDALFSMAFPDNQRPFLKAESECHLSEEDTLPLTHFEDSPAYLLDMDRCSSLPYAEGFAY
# Chain of SPIB (Q01892 whole entry): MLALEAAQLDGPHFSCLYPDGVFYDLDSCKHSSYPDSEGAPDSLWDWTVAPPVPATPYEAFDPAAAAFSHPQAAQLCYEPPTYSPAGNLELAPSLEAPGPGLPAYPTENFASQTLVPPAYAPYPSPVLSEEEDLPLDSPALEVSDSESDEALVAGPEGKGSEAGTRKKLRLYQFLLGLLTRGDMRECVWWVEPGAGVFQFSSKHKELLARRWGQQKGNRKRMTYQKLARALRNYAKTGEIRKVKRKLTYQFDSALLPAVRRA
# Chain of ETV1 (P50549 whole entry): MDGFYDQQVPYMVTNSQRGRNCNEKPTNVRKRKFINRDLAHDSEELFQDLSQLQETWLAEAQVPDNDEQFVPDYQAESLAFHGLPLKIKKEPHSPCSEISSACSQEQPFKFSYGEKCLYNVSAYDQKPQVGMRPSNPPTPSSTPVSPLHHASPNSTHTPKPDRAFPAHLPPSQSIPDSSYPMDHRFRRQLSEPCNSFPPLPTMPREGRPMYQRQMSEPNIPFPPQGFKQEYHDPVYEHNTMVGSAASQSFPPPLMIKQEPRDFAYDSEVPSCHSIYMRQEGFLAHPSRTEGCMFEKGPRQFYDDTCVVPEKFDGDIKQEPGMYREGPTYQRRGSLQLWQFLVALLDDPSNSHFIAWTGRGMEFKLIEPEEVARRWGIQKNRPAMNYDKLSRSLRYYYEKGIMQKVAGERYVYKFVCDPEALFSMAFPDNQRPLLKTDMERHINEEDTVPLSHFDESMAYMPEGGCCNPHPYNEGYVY
# Chain of CRX (O43186 whole entry): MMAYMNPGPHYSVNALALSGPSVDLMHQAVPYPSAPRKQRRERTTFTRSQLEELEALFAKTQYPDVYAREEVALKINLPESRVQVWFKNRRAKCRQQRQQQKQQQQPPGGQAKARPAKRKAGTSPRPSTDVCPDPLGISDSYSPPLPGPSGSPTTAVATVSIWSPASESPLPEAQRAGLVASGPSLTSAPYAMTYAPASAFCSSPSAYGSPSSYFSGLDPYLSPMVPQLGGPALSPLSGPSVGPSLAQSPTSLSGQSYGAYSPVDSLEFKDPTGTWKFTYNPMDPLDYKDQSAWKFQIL
# Chain of HSF1 (Q00613 whole entry): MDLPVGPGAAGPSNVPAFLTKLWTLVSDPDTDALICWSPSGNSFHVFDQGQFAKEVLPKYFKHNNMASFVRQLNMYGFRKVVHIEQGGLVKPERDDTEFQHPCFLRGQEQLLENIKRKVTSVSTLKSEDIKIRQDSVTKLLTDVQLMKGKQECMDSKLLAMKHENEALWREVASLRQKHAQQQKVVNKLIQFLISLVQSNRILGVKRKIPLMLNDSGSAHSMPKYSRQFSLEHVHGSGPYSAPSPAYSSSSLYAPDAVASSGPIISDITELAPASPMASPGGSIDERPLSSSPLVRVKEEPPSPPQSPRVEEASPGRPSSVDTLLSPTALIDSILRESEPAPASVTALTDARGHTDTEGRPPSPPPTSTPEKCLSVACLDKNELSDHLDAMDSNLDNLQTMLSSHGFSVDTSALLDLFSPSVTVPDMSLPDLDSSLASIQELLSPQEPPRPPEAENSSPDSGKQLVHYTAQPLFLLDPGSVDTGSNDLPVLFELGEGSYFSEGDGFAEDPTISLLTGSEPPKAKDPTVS
sequence,measurement,setting,value
CACTTG,binding signal,[1],"1.36 fold enrichment (6-mer frequency, TF over GST control)"
same,binding signal,[2],"1.48 fold enrichment (6-mer frequency, TF over GST control)"
same,binding signal,[3],"1.32 fold enrichment (6-mer frequency, TF over GST control)"
same,binding signal,[4],"1.37 fold enrichment (6-mer frequency, TF over GST control)"
same,binding signal,[5],"1.33 fold enrichment (6-mer frequency, TF over GST control)"
same,binding signal,[6],"1.36 fold enrichment (6-mer frequency, TF over GST control)"
same,binding signal,[7],"1.39 fold enrichment (6-mer frequency, TF over GST control)"
same,binding signal,[8],"1.3 fold enrichment (6-mer frequency, TF over GST control)"
same,binding signal,[9],"1.26 fold enrichment (6-mer frequency, TF over GST control)"
same,binding signal,[10],"1.33 fold enrichment (6-mer frequency, TF over GST control)"
same,binding signal,[11],"1.41 fold enrichment (6-mer frequency, TF over GST control)"
same,binding signal,[12],"1.12 fold enrichment (6-mer frequency, TF over GST control)"
same,binding signal,[13],"1.12 fold enrichment (6-mer frequency, TF over GST control)"
same,binding signal,[14],"1.45 fold enrichment (6-mer frequency, TF over GST control)"
same,binding signal,[15],"1.43 fold enrichment (6-mer frequency, TF over GST control)"
same,binding signal,[16],"1.36 fold enrichment (6-mer frequency, TF over GST control)"
same,binding signal,[17],"1.41 fold enrichment (6-mer frequency, TF over GST control)"
same,binding signal,[18],"1.1 fold enrichment (6-mer frequency, TF over GST control)"
same,binding signal,[19],"1.36 fold enrichment (6-mer frequency, TF over GST control)"

# From publication PMC7862700, “An all-to-all approach to the identification of sequence-specific readers for epigenetic DNA modifications on cytosine”
